Bioassay records deposited in PubChem BioAssay by National Center for Advancing Translational Sciences (NCATS).
NPC1 prom act = qHTS Assay for NPC1 Promoter Activators. Huh7 NPC1 promoter luciferase reporter, 24 h. Potency, µM (highest dose often 9.22 µM), without a hit: at the top dose activation, usual class: activators. 320,000 tested, 2.4% active. AID 485313, 2010; note: % of control where 0% means no effect; nearly all actives have a fitted effect of over 60% in size
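Luciferase expression driven by the NPC1 promoter was measured in stably transfected Huh7 cells after a 24 h compound incubation, using a luciferase reagent and a luminescence read.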
SMN2 splice enh = qHTS Assay for Enhancers of SMN2 Splice Variant Expression. HEK293 SMN2-luciferase splicing reporter, luminescence, 30-36 h. Potency, µM (doses to about 46.1 µM), inactives show at the highest dose activity change, positive = activation, usual class: activators. 210,000 tested, 2.8% active. AID 1458, 2008; note: % of control where 0% means no effect; nearly all actives have a fitted effect of over 55% in size
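HEK293 cells carry an SMN2 minigene-luciferase reporter in which exon 7 inclusion puts luciferase in frame. Cells were seeded at 2000 cells/well, attached for 10-12 hours, then exposed to compounds for 30-36 hours at 37C before ONE-Glo luminescence.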
Luc counter = Counterscreen for Luciferase (Kinase-Glo TM) Inhibition; Potency, µM (series often up to 38.3 µM), for the others: at the top dose activity change, negative = inhibition, usual class: inhibitors; 200,000 tested, 0.28% active; Luciferin 4-monooxygenase (Photuris pensylvanica), Q27757; Kinase-Glo luciferase, ATP luminescence, 8 min; note: % is set by controls: 0 for no effect and ±100 for the full control effect; nearly all actives have a fitted effect of over 60% in size
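Kinase-Glo luciferase light output from ATP and luciferin was measured with 10 uM ATP, within the enzyme's linear range. Buffer: 50 mM imidazole pH 7.2, 50 mM KCl, 7 mM MgCl2, 0.01% Tween 20, 0.05% BSA; luminescence read after 8 min at ambient temperature.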
FLuc modulator = qHTS profiling assay for firefly luciferase inhibitor/activator using purifed enzyme and Km concentrations of substrates (counterscreen for miR-21 project); purified FLuc, Km substrates, luminescence inhibition; Luciferin 4-monooxygenase (Photinus pyralis), P08659; 360,000 tested, 6.9% active; Potency, µM (doses to about 57.5 µM), inactives show at the highest dose activity change, negative = inhibition, actives largely listed as inhibitors;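 note: plate controls were vehicle for no effect and reference inhibitor for full effect; nearly all actives have a fitted effect of over 55% in size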
Target sequence (P08659 whole entry, looked up): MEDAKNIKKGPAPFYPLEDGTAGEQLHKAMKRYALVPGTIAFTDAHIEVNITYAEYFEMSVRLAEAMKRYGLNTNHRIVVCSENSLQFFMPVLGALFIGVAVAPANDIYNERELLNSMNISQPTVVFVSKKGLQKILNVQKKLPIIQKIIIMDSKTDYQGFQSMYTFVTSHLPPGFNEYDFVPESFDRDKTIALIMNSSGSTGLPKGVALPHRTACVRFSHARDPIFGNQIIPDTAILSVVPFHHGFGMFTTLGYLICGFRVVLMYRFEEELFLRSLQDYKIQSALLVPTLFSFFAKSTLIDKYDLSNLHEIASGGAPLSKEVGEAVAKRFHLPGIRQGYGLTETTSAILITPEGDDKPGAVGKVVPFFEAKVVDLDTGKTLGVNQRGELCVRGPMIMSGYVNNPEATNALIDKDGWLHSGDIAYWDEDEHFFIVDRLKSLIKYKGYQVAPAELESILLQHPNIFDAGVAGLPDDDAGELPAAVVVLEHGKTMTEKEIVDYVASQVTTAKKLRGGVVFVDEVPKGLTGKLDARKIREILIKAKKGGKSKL
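Biochemical qHTS of compounds, final roughly 60 µM downward over six points, against 10 nM purified firefly luciferase using Km concentrations of substrates (10 uM D-luciferin, 10 uM ATP) in Tris acetate pH 7.5 buffer; luminescence output.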
Rab9 prom act = qHTS Assay for Rab9 Promoter Activators | Huh7 Rab9 promoter-luciferase reporter, luminescence, 24 h | Potency, µM (titrated, usually from 9.22 µM), for the others: top-dose activation, negative = inhibition, usual class: activators | 320,000 tested, 2.8% active | AID 485297, 2010; note: % of control where 0% means no effect; nearly all actives have a fitted effect of over 60% in size
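Measured in stably transfected Huh7 cells bearing a Rab9 promoter–luciferase construct: 24 h compound treatment at 37 °C, followed by luminescence detection.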
ELG1 genotoxic = qHTS screen for small molecules that induce genotoxicity in human embryonic kidney (HEK293T) cells expressing luciferase-tagged ELG1. HEK293T ELG1-luciferase reporter, luminescence, 16 h. Potency, µM (top dose mostly 46 µM), without a hit: top-dose activity change, positive = activation, usual class: activators. 330,000 tested, 1.3% active. AID 504466, 2011; note: % of control where 0% means no effect; nearly all actives have a fitted effect of over 60% in size
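After overnight (16 hr) compound treatment at 37 °C, ELG1-luciferase HEK293T cells were lysed with ONE-Glo; luminescence quantified 30 min later at room temperature.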
The depositor's hits bear a star; ? = inconclusive; . = not tested or not shown; [ ] = another dose, or the depositor's remark. Hits are enriched below; roughly 7.5% of the tested compounds scored in any of these assays. Calls come from the whole dose curve; as a rule, active = well fitted curve in the direction sought with a large enough effect; inconclusive = small, poorly fitted or top-dose-only effect, or another doubt; inactive = no such curve, though single readings can be large; an effect the other way counts as inactive or inconclusive. Potency is the fitted concentration of half-maximal effect.

SMILES	NPC1 prom act	SMN2 splice enh	Luc counter	FLuc modulator	Rab9 prom act	ELG1 genotoxic
CCc1ccc(C2=CC(c3cccc(OC)c3OC)n3c(nc4ccccc43)N2)cc1 (stereo not given)	.	.	.	4.3µM*	.	.
NC(=O)CN(Cc1ccccc1)S(=O)(=O)c1ccc2c(c1)OCCO2	-1%	.	.	0%	-2%	-4%
O=C(Nc1ccc(F)c([N+](=O)[O-])c1)c1ccc2c(c1)OCCO2	17%	22%	0%	6µM*	?	10%
Cc1cccc(Oc2ccc(NC(=O)c3ccccc3C(=O)O)cc2)c1	2%	.	.	21µM*	-5%	5%
Cn1c(-c2nnn(-c3ccc(F)cc3)n2)cc2ccccc21	?	.	.	1.3µM*	4µM*	5.2µM*
Cc1nn(Cc2ccccc2)c(Cl)c1/C=C/C(=O)OCC(=O)N(C)C1CCS(=O)(=O)C1 (stereo not given)	2%	-13%	0%	2%	-4%	1%
Cc1cccc2nc(COc3ccc(-c4ccccc4)cc3)cn12	26%	.	-29%	11µM*	?	10%
C/C(=N/NC(=O)c1cc(C2CC2)[nH]n1)c1cccs1	0.35µM*	2.5µM*	?	1.5µM*	0.28µM*	?
O=C(CSc1nc2ncccc2[nH]1)NCc1ccco1	3%	.	.	5%	-2%	0%
O=C(CSc1n[nH]c(-c2ccncc2)n1)Nc1ccc(Cl)c(C(=O)O)c1	2%	.	.	?	3%	1%
Cn1cc(S(=O)(=O)NC[C@H]2O[C@@H](n3cnc4c(N)ncnc43)[C@H](O)[C@@H]2O)cn1	.	.	.	.	.	-2%
O=C(NC(=S)NCC1CCCO1)c1ccc(Cl)cc1Cl (stereo not given)	3%	17%	-2%	-4%	1%	7%
CCC(C(=O)NCc1ccccc1)n1nc(C)c2sc3ccccc3c2c1=O (stereo not given)	.	.	.	2%	.	.
Cc1ccc(C(=O)Sc2cccccc2=O)cc1	-39%	.	.	3µM*	-52%	6.5µM*
O=C(Nc1cccc(-c2cn3ccccc3n2)c1)C1CC1	26%	?	-2%	13µM*	3%	?
CCOC(=O)c1sc(NC(=O)Nc2ccc(Cl)cc2)cc1C	20%	-22%	1%	6.7µM*	1%	?
COC(=O)c1ccc(CNC(=O)c2ccc3c(c2)S(=O)(=O)N=C2CCCCCN23)cc1	-1%	.	.	?	0%	3%
Cc1ccc(C(=O)Nc2nc(=O)[nH]s2)cc1	-1%	38%	5%	24µM*	3%	6%
Oc1ccc(-c2nc3ccc4ccccc4c3c3c2CCC3)cc1O	-2%	-18%[1.84 µM]	-1%	24µM*	1%	9%
C=NCc1cc2c(OC[C@@H](O)CNC(C)(C)C)cccc2[nH]1	.	-7%	.	.	.	.
CCc1ccc(S(=O)(=O)c2nnn3c2nc(NCc2cccs2)c2sccc23)cc1	.	.	.	-7%	.	.
Cc1ccccc1C(=O)Nc1ccc2c(c1)OCCO2	0.5µM*	.	.	2.4µM*	0.4µM*	1.8µM*
CCOc1ncccc1C(=O)Nc1ccc(F)c(F)c1	-1%	2%	1%	-6%	7%	-5%
CC(=O)Nc1ccc(-c2nc3cc(Cl)ccc3o2)cc1	0.5µM*	.	.	1.3µM*	0.79µM*	2.1µM*
O=c1cc(-c2ccccc2)nc2cc(-c3ccco3)[nH]n12	22%	.	.	3.4µM*	?	16%
SMILES	NPC1 prom act	SMN2 splice enh	Luc counter	FLuc modulator	Rab9 prom act	ELG1 genotoxic
Clc1ccc(-c2ccc(C=Nc3ccc(N4CCOCC4)cc3)o2)c(Cl)c1	1%	-23%	1%	-20%	0%	2%
Cn1c(=S)[nH]c2sc3c(c2c1=O)CCC(C(C)(C)C)C3 (stereo not given)	?	.	.	4.3µM*	?	7%
Cc1[nH]n(C(N)=S)c(=O)c1N=Nc1ccc(S(=O)(=O)N2CCCC2)cc1	-2%	10%	0%	19µM*	13%	1%
C=CCc1cccc2cc(C(=O)Nc3cccc(C(=O)O)c3)c(=O)oc12	?	.	.	12µM*	?	9%
COCc1ccc(CN2CCCCC2C(=O)Nc2ccc(Oc3ccccc3)nc2)o1 (stereo not given)	-5%	.	.	1%	-3%	-6%
COCCN(CC(=O)Nc1cccc(C)c1C)C(=O)c1oc2c(Cl)cccc2c1C	-3%	.	.	1%	-7%	-2%
COc1cccc(C(=O)NC(=S)Nc2nnn(C)n2)c1	-1%	13%	-5%	1%	-4%	10%
CCOC(=O)c1csc(NC(=O)c2ccc3c(c2)OCCO3)n1	?	.	.	3.8µM*	?	1%
CSCc1c(C(=O)Nc2ccc(N3CCOCC3)cc2)oc2ccccc12	7%	-20%	-1%	1%	0%	5%
Cc1occc1C(=O)N/N=C/c1ccccn1	25%	.	?	?	?	?
CCC(N=c1cc(-c2ccc(OC)cc2)oc2ccc(C)cc12)C(=O)O (stereo not given)	?	?	-1%	3µM*	9%	?
CNc1nc2c(c(=O)n(C)c(=O)n2C)n1CC(O)COc1ccc(OC)cc1 (stereo not given)	.	-6%	.	1%	.	.
CCOC(=O)c1c(C)[nH]c(/C(C)=N/O)c1C	17%	-4%	-2%	-15%	11%	-9%
Cc1ccc(NC(=O)CN(C)S(=O)(=O)c2cccs2)c(Br)c1	3%	.	.	24µM*	14%	11%
COc1ccc2c(c1)Sc1ccccc1N2	3%	-67%	0%	?	1%	2%
Cc1ccc(CNC(=O)CN(c2cccc(C)c2C)S(=O)(=O)c2ccccc2)cc1	.	6%	.	-12%	.	.
COc1ccccc1NC(=O)C1=C(C)Nc2c(C(=O)Nc3ccc(F)cc3)cnn2C1c1ccc(Cl)cc1 (stereo not given)	.	.	.	-11%	.	.
CC(=O)C1C(c2ccc(Cl)cc2)c2c(noc2C)CC1(C)O (stereo not given)	-2%	.	.	-1%	-3%	5%
CCN(C(=O)Cn1ncc2c(=O)oc3ccc(C)cc3c21)c1cc(OC)ccc1OC	.	-9%	.	-3%	.	.
